Among all 5,500 compounds or so, about 2,000 (36%) were called active. Roughly 18% stayed inconclusive and do not appear here. No stated cut-off is given here; in the data, active means normalized growth mostly below about 0.91 (no sharp cut-off); inconclusive means no clear call, values can overlap the other calls; inactive means mostly above about 0.92. This is one part of the list.
Experiment: chemical genetic growth profiling, strain panel (AID 1159580);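 further: tested at 20 µM; growth read once vehicle control cultures reached saturation at 30 °C; 1 = growth at the plate median or of vehicle wells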
Details: S. cerevisiae deletion strains, growth OD

Measured: normalized growth

C=C1CCC2[C@](C)(CO)[C@H](O)CC[C@@]2(C)[C@@H]1C/C=C1/C(=O)OC[C@H]1O (some centres undefined)
inactive: locus YAL013W, strain DEP1, stronger effect = lower value 1.01 | locus YAL021C, strain ccr4, stronger effect = lower value 0.993 | locus YAL026C, strain drs2, stronger effect = lower value 0.992 | locus YAL030W, strain snc1, stronger effect = lower value 0.996 | locus YBL061C, strain skt5, stronger effect = lower value 1 | locus YBR009C, strain hhf1, stronger effect = lower value 1.02 | locus YBR021W, strain FUR4, stronger effect = lower value 1 | locus YBR023C, strain chs3, stronger effect = lower value 0.999 | locus YBR171W, strain sec66, stronger effect = lower value 0.978 | locus YBR229C, strain ROT2, stronger effect = lower value 1.01 | locus YBR231C, strain swc5, stronger effect = lower value 0.996 | locus YBR279W, strain paf1, stronger effect = lower value 1 | locus YCL011C, strain gbp2, stronger effect = lower value 0.985 | locus YCL016C, strain dcc1, stronger effect = lower value 0.998 | locus YCL029C, strain bik1, stronger effect = lower value 1.03 | locus YCL069W, strain vba3, stronger effect = lower value 1.01 | locus YCR088W, strain abp1, stronger effect = lower value 1 | locus YDL005C, strain med2, stronger effect = lower value 0.961 | locus YDL035C, strain GPR1, stronger effect = lower value 1.02 | locus YDL040C, strain nat1, stronger effect = lower value 0.995 | locus YDL074C, strain BRE1, stronger effect = lower value 1.06 | locus YDL101C, strain DUN1, stronger effect = lower value 1.02 | locus YDL185W, strain tfp1, stronger effect = lower value 1.03 | locus YDL192W, strain arf1, stronger effect = lower value 1.02 | locus YDR001C, strain nth1, stronger effect = lower value 0.988 | locus YDR069C, strain doa4, stronger effect = lower value 0.992 | locus YDR101C, strain arx1, stronger effect = lower value 1.01 | locus YDR137W, strain rgp1, stronger effect = lower value 0.995 | locus YDR159W, strain sac3, stronger effect = lower value 1.04 | locus YDR162C, strain NBP2, stronger effect = lower value 1.04 | locus YDR195W, strain ref2 0.949 | locus YDR297W, strain sur2, stronger effect = lower value 1 | locus YDR318W, strain mcm21, stronger effect = lower value 1.05 | locus YDR334W, strain swr1, stronger effect = lower value 0.987 | locus YDR335W, strain msn5, stronger effect = lower value 0.986 | locus YDR388W, stronger effect = lower value 1.01 | locus YDR392W, strain spt3, stronger effect = lower value 0.998 | locus YDR502C, strain sam2, stronger effect = lower value 1.05 | locus YEL003W, strain gim4, stronger effect = lower value 0.995 | locus YEL037C, strain rad23, stronger effect = lower value 0.999 | locus YEL061C, strain CIN8 (second series), stronger effect = lower value 0.99 | locus YEL061C, strain CIN8, stronger effect = lower value 1.01 | locus YER015W, strain faa2, stronger effect = lower value 0.994 | locus YER016W, strain bim1, stronger effect = lower value 0.978 | locus YER110C, stronger effect = lower value 1.02 | locus YER111C, strain swi4, stronger effect = lower value 0.988 | locus YER155C, strain BEM2 (second series), stronger effect = lower value 0.995 | locus YER155C, strain BEM2, stronger effect = lower value 1.02 | locus YER167W, strain BCK2, stronger effect = lower value 1.01 | locus YFR010W, strain ubp6, stronger effect = lower value 1.02 | locus YGL078C, strain dbp3, stronger effect = lower value 1.03 | locus YGL086W, strain mad1, stronger effect = lower value 1.01 | locus YGL167C, strain pmr1, stronger effect = lower value 0.992 | locus YGL173C, strain kem1, stronger effect = lower value 1.01 | locus YGL227W, strain vid30, stronger effect = lower value 0.991 | locus YGL240W, strain doc1, stronger effect = lower value 0.999 | locus YGL248W, strain PDE1, stronger effect = lower value 1.03 | locus YGL253W, strain hxk2, stronger effect = lower value 0.971 | locus YGR078C, strain PAC10, stronger effect = lower value 1.03 | locus YGR135W, strain pre9, stronger effect = lower value 1.05 | locus YGR252W, strain gcn5, stronger effect = lower value 1.01 | locus YHR013C, strain ard1, stronger effect = lower value 0.983 | locus YHR027C, strain rpn1, stronger effect = lower value 0.976 | locus YHR079C, strain IRE1 (second series), stronger effect = lower value 1.03 | locus YHR094C, strain hxt1, stronger effect = lower value 1.02 | locus YHR129C, strain ARP1, stronger effect = lower value 1.01 | locus YHR142W, strain chs7, stronger effect = lower value 0.976 | locus YHR200W, strain rpn10, stronger effect = lower value 1.03 | locus YIL066C, strain RNR3, stronger effect = lower value 1.02 | locus YIL073C, strain SPO22, stronger effect = lower value 1.11 | locus YIL125W, strain kgd1, stronger effect = lower value 1.03 | locus YIR030C, strain dcg1, stronger effect = lower value 1.03 | locus YJL092W, strain hpr5, stronger effect = lower value 0.985 | locus YJL095W, strain BCK1 (second series), stronger effect = lower value 0.982 | locus YJL095W, strain BCK1, stronger effect = lower value 1.05 | locus YJL115W, strain asf1, stronger effect = lower value 0.955 | locus YJL129C, strain trk1, stronger effect = lower value 0.982 | locus YJL134W, strain LCB3, stronger effect = lower value 1.01 | locus YJL154C, strain vps35, stronger effect = lower value 0.984 | locus YJL164C, strain tpk1, stronger effect = lower value 1.01 | locus YJL166W, strain qcr8, stronger effect = lower value 0.987 | locus YJL168C, strain set2, stronger effect = lower value 1.02 | locus YJL187C, strain SWE1 (second series), stronger effect = lower value 1.02 | locus YJL187C, strain SWE1, stronger effect = lower value 0.996 | locus YJR043C, strain POL32, stronger effect = lower value 1.02 | locus YKL009W, strain mrt4, stronger effect = lower value 1.02 | locus YKL068W, stronger effect = lower value 1.02 | locus YKL085W, strain MDH1 (second series), stronger effect = lower value 1.03 | locus YKL085W, strain MDH1, stronger effect = lower value 1.03 | locus YKL160W, strain elf1, stronger effect = lower value 0.995 | locus YKL190W, strain CNB1, stronger effect = lower value 1.01 | locus YKR001C, strain vps1, stronger effect = lower value 1.07 | locus YKR026C, strain gcn3, stronger effect = lower value 0.999 | locus YKR091W, strain srl3, stronger effect = lower value 0.979 | locus YLL001W, strain dnm1, stronger effect = lower value 1.01 | locus YLL026W, stronger effect = lower value 0.993 | locus YLL041C, strain sdh2, stronger effect = lower value 1.02 | locus YLR027C, strain aat2, stronger effect = lower value 1 | locus YLR039C, strain RIC1, stronger effect = lower value 1.09 | locus YLR058C, strain SHM2, stronger effect = lower value 1.04 | locus YLR102C, strain apc9, stronger effect = lower value 1.02 | locus YLR221C, strain rsa3, stronger effect = lower value 1.04 | locus YLR258W, strain gsy2, stronger effect = lower value 1.01 | locus YLR262C, strain YPT6 (second series), stronger effect = lower value 0.975 | locus YLR268W, strain sec22, stronger effect = lower value 1.04 | locus YLR320W, strain mms22, stronger effect = lower value 1.04 | locus YLR330W, strain CHS5, stronger effect = lower value 1.02 | locus YLR342W, strain FKS1, stronger effect = lower value 1.02 | locus YLR357W, strain rsc2, stronger effect = lower value 0.979 | locus YLR370C, strain arc18, stronger effect = lower value 0.972 | locus YLR371W, strain rom2, stronger effect = lower value 1.02 | locus YLR384C, strain iki3, stronger effect = lower value 0.993 | locus YLR418C, strain cdc73, stronger effect = lower value 1.07 | locus YML016C, strain PPZ1, stronger effect = lower value 1.01 | locus YML032C, strain rad52, stronger effect = lower value 1.03 | locus YML120C, strain ndi1, stronger effect = lower value 1 | locus YML124C, strain tub3, stronger effect = lower value 1.03 | locus YMR058W, strain fet3, stronger effect = lower value 0.977 | locus YMR078C, strain ctf18, stronger effect = lower value 1.03 | locus YMR125W, strain sto1, stronger effect = lower value 0.98 | locus YMR129W, stronger effect = lower value 0.98 | locus YMR205C, strain PFK2, stronger effect = lower value 0.995 | locus YMR223W, strain ubp8, stronger effect = lower value 1.03 | locus YMR231W, strain pep5, stronger effect = lower value 0.997 | locus YMR307W, strain GAS1, stronger effect = lower value 0.967 | locus YNL067W, strain RPL9B, stronger effect = lower value 1.02 | locus YNL071W, strain lat1, stronger effect = lower value 1 | locus YNL209W, strain ssb2, stronger effect = lower value 0.987 | locus YNL233W, strain BNI4, stronger effect = lower value 1.02 | locus YNL248C, strain rpa49, stronger effect = lower value 0.979 | locus YNL250W, strain rad50, stronger effect = lower value 1.04 | locus YNL271C, strain bni1, stronger effect = lower value 1.03 | locus YNL298W, strain CLA4, stronger effect = lower value 1.03 | locus YNL307C, strain MCK1, stronger effect = lower value 1.04 | locus YNL322C, strain KRE1 (second series), stronger effect = lower value 0.977 | locus YNR049C, strain mso1, stronger effect = lower value 0.974 | locus YNR052C, strain pop2, stronger effect = lower value 1.03 | locus YOL006C, strain TOP1, stronger effect = lower value 1.07 | locus YOL012C, strain htz1 1.13 | locus YOL147C, strain pex11, stronger effect = lower value 1.04 | locus YOR001W, strain rrp6, stronger effect = lower value 1.01 | locus YOR061W, strain CKA2, stronger effect = lower value 1.02 | locus YOR069W, strain VPS5, stronger effect = lower value 1.01 | locus YOR070C, strain gyp1, stronger effect = lower value 1.01 | locus YOR080W, strain dia2, stronger effect = lower value 0.966 | locus YOR083W, strain WHI5, stronger effect = lower value 1 | locus YOR106W, strain vam3, stronger effect = lower value 0.986 | locus YOR136W, strain idh2, stronger effect = lower value 1.04 | locus YOR144C, strain elg1, stronger effect = lower value 1.03 | locus YOR184W, strain ser1, stronger effect = lower value 1.05 | locus YOR265W, strain rbl2, stronger effect = lower value 0.993 | locus YOR270C, strain vph1, stronger effect = lower value 1.02 | locus YOR290C, strain snf2, stronger effect = lower value 0.966 | locus YOR316C, strain cot1, stronger effect = lower value 1.03 | locus YPL051W, strain arl3, stronger effect = lower value 0.986 | locus YPL078C, strain atp4, stronger effect = lower value 0.982 | locus YPL106C, strain sse1, stronger effect = lower value 1 | locus YPL240C, strain hsp82, stronger effect = lower value 0.998 | locus YPL241C, strain CIN2, stronger effect = lower value 1.01 | locus YPR119W, strain clb2, stronger effect = lower value 1.02 | locus YPR141C, strain kar3, stronger effect = lower value 1.01 | locus YPR163C, strain tif3, stronger effect = lower value 1.04 | locus YPR167C, strain met16, stronger effect = lower value 1.03 | strain wtn01, stronger effect = lower value 1.02

— PubChem BioAssay AID1159580 (chemical genetic matrix, 2015)
